According to publication PMC13494018:

B1: design_604_3e0b3014-b333-46f1-8adc-d7f0bf8048fa_2314_dldesign_0_cycle1_af2pred (protein)
chain: EKEKRKEAIEKAEKVSTRIAKDIDTPEAKKIEELTKEAAEKALENVDNPEEVVKIMKEAAEEAAKDPEMEAVALVWKNAADFIK
B2: design_604_3e0b3014-b333-46f1-8adc-d7f0bf8048fa_1949_dldesign_0_cycle1_af2pred (protein)
chain: AEKYKKKMAEAAHLYADLAMEGKPEEGEKEADAIIEKALKEGKAAGDGEAAEAAAKEARATMEYLKKTMEEADKRNK
B3: design_605_6ebdab39-eaab-4492-afcb-164e20c3b25e_50_dldesign_0_cycle1_af2pred (protein)
chain: DEKIEELREAILESAKSGGETVEEVAKLAKELGLTSAEVMLAALEAAEELPEKRELAREIGRRIAAAVLA
B4: design_605_6ebdab39-eaab-4492-afcb-164e20c3b25e_437_dldesign_0_cycle1_af2pred (protein)
chain: MKEEAEEAKKRAEAIKKAAKEDPDKAAALIAKGFASPLAAAVKAAPPETRAEAAAQAAKVATRILENEARSYERTAN
B5: design_604_3e0b3014-b333-46f1-8adc-d7f0bf8048fa_1994_dldesign_0_cycle1_af2pred (protein)
chain: DNKKTVEALSKVNRLGKEAGEAPKEETMKLVEEGVKYAKEEAKKLKDPDYKKYLIDRGKELEENAKKYLA
B6: design_605_6ebdab39-eaab-4492-afcb-164e20c3b25e_165_dldesign_0_cycle1_af2pred (protein)
chain: AAAAEAAAKEAAAKLAIAEARALIRAGRANPKFGVELALEGAKIAREAAKKNPAMKEELEKTAKEAEKEAKKLA
B7: design_604_3e0b3014-b333-46f1-8adc-d7f0bf8048fa_2182_dldesign_0_cycle1_af2pred (protein)
chain: EEEEKKQKAVEKAKEAAKRLKEVYEKAPEELKPIVKDALDKVEAYAELAELNDAEIAEKAAKRAEKIAEEAIKKVE
B8: design_604_3e0b3014-b333-46f1-8adc-d7f0bf8048fa_2376_dldesign_0_cycle1_af2pred (protein)
chain: EEFEKAKKELKEAAEEAKKIDPEVGKEAKKIAEKATKVADSIIEKVGERAKPIATDILKNAKEKIKKLTEKRKKEKEA
B9: design_605_6ebdab39-eaab-4492-afcb-164e20c3b25e_737_dldesign_0_cycle1_af2pred (protein)
chain: MEELKEQIKEIKEKAEEILKNKETASLGILAESNAEDAEKLLKAGEADPSTKEKNVAEAKKFLKAAKEYAEKGLELMKKLK
B10: design_605_6ebdab39-eaab-4492-afcb-164e20c3b25e_729_dldesign_0_cycle1_af2pred (protein)
chain: SSSKETSEFNRELQKRARAAGEELEKKSKNPEAGKEAKKLLSNGLMESFDKSSKEEAKAALDKAIAEAKKHVEEAS
B11: design_605_6ebdab39-eaab-4492-afcb-164e20c3b25e_593_dldesign_0_cycle1_af2pred (protein)
chain: EVEAKASEVAARARQVIAEAEYLERRAKKEGDKEKEKKAKEAKELAEKALELIKKGGLEGVEKAEKLVEEAEKLLEE
B12: design_604_3e0b3014-b333-46f1-8adc-d7f0bf8048fa_2008_dldesign_0_cycle1_af2pred (protein)
chain: SSLEEAKKAKELAEELKKKVKELAKEAKADPSKAAEAAKVAKAIGEEAKELGKKYPEAAKYADAVAEYALHAAEQLEKLA
B13: design_605_6ebdab39-eaab-4492-afcb-164e20c3b25e_661_dldesign_0_cycle1_af2pred (protein)
chain: MEEFEKLVKEAEKLIKKALESKDKEERKKLVEEAKEVLKKAQKLGKELAAKSTPEEAKEIVEKMHELHEKLAEAKQKAS
B14: design_604_3e0b3014-b333-46f1-8adc-d7f0bf8048fa_1973_dldesign_0_cycle1_af2pred (protein)
chain: MAEKEAKAKKLMAEGYSKVYEAAALARVDPEEGKKEWEEVVEKYTKELEKLDPEKGKELKEKAEKLLEKAL
B15: design_604_3e0b3014-b333-46f1-8adc-d7f0bf8048fa_2472_dldesign_0_cycle1_af2pred (protein)
chain: EEEKKLTDEAIKEAKKLFAKAGAEEDAKEVAEKARKEGVSAGLSKALSLAEYYKAEGNEKKAEAAEKAAEALADALIKIRKAKRE
B16: design_605_6ebdab39-eaab-4492-afcb-164e20c3b25e_648_dldesign_0_cycle1_af2pred (protein)
chain: AEAEELKKKASQYLMEAFDTGSEEELKKAIEYAEKAAEAASEEEGKKILEEKEKMKKGFERFLKAYKEAQKKAEE
B17: design_605_6ebdab39-eaab-4492-afcb-164e20c3b25e_2_dldesign_0_cycle1_af2pred (protein)
chain: SAVKEEAKKIIDEALDAGFEDPEKGRALAEEAYKLLASVPELAALGEEALKKVNAIIDRFEEATKKAEESRK
B18: design_605_6ebdab39-eaab-4492-afcb-164e20c3b25e_258_dldesign_0_cycle1_af2pred (protein)
chain: KAKELSKIVHEGFQAAKELELLAKKDPRMKPAAEEAEKLRKKAVEAAKAGDYEKAAEYAKKLKELAEKALKEYE
B19: design_604_3e0b3014-b333-46f1-8adc-d7f0bf8048fa_2086_dldesign_0_cycle1_af2pred (protein)
chain: SAAAEKNVALASGTFKRLLEFPEEEQVATIADSIRANPAAADYFAAAAKADKENGPKLKKVLDIAAAKVAAA
B20: design_605_6ebdab39-eaab-4492-afcb-164e20c3b25e_768_dldesign_0_cycle1_af2pred (protein)
chain: DIAKLAEKAAKALKKAAEEGLEALAKAAALVQEARAEAKFKGLKEVAELLEKALKLAREAGKTEDEEERKALAEKAAKYAEEAAKKAK
B21: design_604_3e0b3014-b333-46f1-8adc-d7f0bf8048fa_2206_dldesign_0_cycle1_af2pred (protein)
chain: NELEKLKEEIKKEGEKKLKEVEEKYKEAKKLLKEDKEKGLKLLAETAGKAYEYAAEFEVLSKKVPEAAEYAKKLRAKAKEIRKLAEEA
B22: design_605_6ebdab39-eaab-4492-afcb-164e20c3b25e_707_dldesign_0_cycle1_af2pred (protein)
chain: MKKQAIELAEEAKELMEKEGATPEAVALASSALRTAGFPRELAEEVREAYKKDKEEGEKKLKEAVKLVLERAKKK
B23: design_605_6ebdab39-eaab-4492-afcb-164e20c3b25e_128_dldesign_0_cycle1_af2pred (protein)
chain: MEEKKAEEKKLKEKKEEAKEYLRRAKRAMGRAMVKGDEEAFELAEEAVYLAHLAIKDPKYIEEAKKKTEEAEKRVEA
B24: design_605_6ebdab39-eaab-4492-afcb-164e20c3b25e_758_dldesign_0_cycle1_af2pred (protein)
chain: SEYFKEAVDVASKIVRAYHALAAVFPETAAQLEADGDAKVDKVMAAAELAEKDPEKGKAELEKQKAEAEKIKAEADKAAAAAR
B25: design_604_3e0b3014-b333-46f1-8adc-d7f0bf8048fa_2312_dldesign_0_cycle1_af2pred (protein)
chain: MEEVEKLKKEAEKAAKEAEKAVERIKDPKTAKEALKEASKELAKLYELAAELEHLPEGKEAGKEVREKAKKLREEAKKAWAAQLAA
B26: design_605_6ebdab39-eaab-4492-afcb-164e20c3b25e_16_dldesign_0_cycle1_af2pred (protein)
chain: AAAAHAKAVAEAKEEMKETIKEEAKKAKEKNEEAGKESLEFGKELLEFFEKSMEKVKDPKEAKKGGERGKKIIKKNAEAITKAIT
B27: design_605_6ebdab39-eaab-4492-afcb-164e20c3b25e_565_dldesign_0_cycle1_af2pred (protein)
chain: AVEKTIAELLKAASAAIIELFDDPEKGRAKLAEVLAKAEAAAKAASPKDAAKIQAALDEMKKRGEAAIKRVEEDEKIAK
B28: design_605_6ebdab39-eaab-4492-afcb-164e20c3b25e_689_dldesign_0_cycle1_af2pred (protein)
chain: GAAQEEADKALEKAGKILKEAEKLAKEAAKIGTEEEAKELEELIKKAKELLEKGKASTPEEKKKLAVEAAEYAHEARALAKHILASK
B29: design_604_3e0b3014-b333-46f1-8adc-d7f0bf8048fa_2199_dldesign_0_cycle1_af2pred (protein)
chain: DAAVKAEASKVAAEAYEVIAEIEKLDPEKGKELRKKLKEARKKAKEDPKAGLAALKEVLEESKKELEKLKKEEKEKE
B30: design_604_3e0b3014-b333-46f1-8adc-d7f0bf8048fa_2138_dldesign_0_cycle1_af2pred (protein)
chain: GEELIKRAEEVIERAEKVRKEDPSLAKEANEAISTAEQAKQAAENAVKAAADPEKAKEFKEAAEKYLEKAEKRVEELEKKVKE
B31: design_605_6ebdab39-eaab-4492-afcb-164e20c3b25e_494_dldesign_0_cycle1_af2pred (protein)
chain: AEALEKGKAASAALDANIATGFATAEKTGDKAAAGAAAVAATAEAGAAIGPEAAEKGRRVMTSIFDGYVKA
B32: design_605_6ebdab39-eaab-4492-afcb-164e20c3b25e_390_dldesign_0_cycle1_af2pred (protein)
chain: KEEKVEEVKKKMEESSLAEAVFIGIEAVMEFTKDAPEYMRKIVKAGRKGGEEGDEEKAKKEMAEIVKKAAE
B33: design_605_6ebdab39-eaab-4492-afcb-164e20c3b25e_250_dldesign_0_cycle1_af2pred (protein)
chain: AAAAAAARLAAGLAAAAKFVEEATKKAREIAAKKTPEESAKAKAEVEEYEAMARDALAMGNAAGARSIARLALEKVS
B34: design_604_3e0b3014-b333-46f1-8adc-d7f0bf8048fa_2309_dldesign_0_cycle1_af2pred (protein)
chain: SHELLQQAIEELTAAEAEARRAAKIAEKKDKELAKKAKELAKKARELRKELIEKAKAGEATDEYIEEVLKKAKELEKEAKKILKEL
B35: design_605_6ebdab39-eaab-4492-afcb-164e20c3b25e_558_dldesign_0_cycle1_af2pred (protein)
chain: EEEKKLVELLHEAQELAAEAEFYSKKDKEKSKEYIEKATKKIEEAAKLAGFEPIKAKNVEDLKEVLKEAIKKASERIKERKA
B36: design_605_6ebdab39-eaab-4492-afcb-164e20c3b25e_501_dldesign_0_cycle1_af2pred (protein)
chain: AAAEEAAKKALKELKEEAKKLVEEAKKSNAEEAKKKRKEVVELGKEYAEKAAASPEVQKEIAKVVHEAQEELAEAAFEHSRKEKE
B37: design_605_6ebdab39-eaab-4492-afcb-164e20c3b25e_445_dldesign_0_cycle1_af2pred (protein)
chain: AKEKALIDLQIAEQMAEAAKEGYAGTAAAKRAAKAAKRAIKLDPSLAEEAVKIMKELAKAAAKQDPEAGKVAAKELKEVEKEAKKVKE
B38: design_605_6ebdab39-eaab-4492-afcb-164e20c3b25e_178_dldesign_0_cycle1_af2pred (protein)
chain: MSEEIKKKAEEIVEEALKKAEAAPTVEEAQAILDEALDKAVSLGKTIEEKKYAADLVSKARKKLREVWKAR

target: VTCN1, Q7Z7D3
Sequence (Q7Z7D3 whole entry): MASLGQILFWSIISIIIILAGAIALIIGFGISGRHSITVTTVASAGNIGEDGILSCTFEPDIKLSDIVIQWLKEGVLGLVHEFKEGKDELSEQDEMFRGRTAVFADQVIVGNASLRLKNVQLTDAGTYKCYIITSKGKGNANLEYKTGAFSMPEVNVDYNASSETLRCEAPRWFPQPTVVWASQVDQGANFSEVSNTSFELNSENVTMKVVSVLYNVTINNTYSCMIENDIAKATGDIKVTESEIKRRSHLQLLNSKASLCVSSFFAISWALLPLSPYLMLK

Binding in a display sort, inactive:
B1 not found
B2 not found
B3 not found
B4 not found
B5 not found
B6 not found
B7 not found
B8 not found
B9 not found
B10 not found
B11 not found
B12 not found
B13 not found
B14 not found
B15 not found
B16 not found
B17 not found
B18 not found
B19 not found
B20 not found
B21 not found
B22 not found
B23 not found
B24 not found
B25 not found
B26 not found
B27 not found
B28 not found
B29 not found
B30 not found
B31 not found
B32 not found
B33 not found
B34 not found
B35 not found
B36 not found
B37 not found
B38 not found
